Most compounds without a hit are left out; they make up all but 4.9% or so of the library.
dFosB act: activators of delta FosB homodimer, primary screen, biochemical, fluorescence polarization, TAMRA-CDK5 oligo, single point; purified delta FosB; percent of positive-control signal above neutral wells; activation, % at 25 µM; actives 0.99% (n = 340,000); AID 493131, 2011;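 active means mean activation above about 17%, with every replicate also reaching it, limit read from the data, passing the limit was not always enough; inconclusive means only one of the two conditions met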
Target sequence (P13346 whole entry, looked up): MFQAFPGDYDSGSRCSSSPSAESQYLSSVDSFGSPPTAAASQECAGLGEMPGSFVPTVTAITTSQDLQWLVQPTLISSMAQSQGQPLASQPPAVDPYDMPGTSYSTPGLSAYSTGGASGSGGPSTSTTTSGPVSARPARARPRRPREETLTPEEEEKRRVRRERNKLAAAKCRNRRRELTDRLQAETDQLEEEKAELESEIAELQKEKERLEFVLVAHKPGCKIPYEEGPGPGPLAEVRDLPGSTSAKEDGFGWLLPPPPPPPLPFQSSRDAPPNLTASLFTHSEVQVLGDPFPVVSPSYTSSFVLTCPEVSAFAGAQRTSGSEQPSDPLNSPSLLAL
Platelet DG rel: inhibitors of platelet dense granule secretion, primary screen, cell-based, MLPCN, human platelets | human platelet-rich plasma, SFLLRN dense granule ATP release, luminescence | inhibition, %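 (compounds screened at 7.5 µM in platelet-rich plasma)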 | actives 0.22% (n = 300,000);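 active means mean replicate score, as percent of positive control, at or above 50; inconclusive means mean below 50 but at least one replicate at or above 50; inactive means mean and every replicate below 50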
HSF-1 act: HSF-1 activators, primary screen, NIH3T3-HGL cells, MG132 stress, luminescence, single point; NIH3T3-HGL HSF-1 luciferase reporter, 8 h; 100% = twice DMSO control signal; activation, % at 9 µM; actives 1.7% (n = 300,000);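 active means mean replicate activation of at least 50% with a set share of replicates each reaching 50%; inconclusive means only one of those two conditions met; inactive means mean below 50% and too few replicates reaching it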;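 further: 0% = median of the neutral control wells and 100% = twice that signal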
HSF1 inh: HSF1 inhibitors in luciferase reporter cells, primary screen, cell-based, NIH3T3, luminescence; NIH3T3-HGL HSE-luciferase, MG132-induced, luminescence 8 h; hits give low values; activity change, negative = inhibition, % at 7.5 µM (by protocol); actives 0.77% (n = 300,000); AID 2098, 2009;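 active means more than half of replicate wells show activity change below -50%, luminescence cut by over half; inconclusive means some wells, but at most half, below -50%; inactive means no replicate well below -50%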;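 further: luciferase reports HSF-1 transcriptional activity via heat shock element; 0% = median of DMSO wells and -100% = zero luminescence signal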
HSP90 refold inh: HSP90 inhibitors, primary screen, cell lysate, luminescence; AID 1789, 2009; actives 0.91% (n = 290,000); Heat shock protein HSP 90 (rabbit reticulocyte lysate; luciferase refolding); Rabbit reticulocyte lysate, luciferase refolding luminescence, 3 h; inhibition, % at 5.6 µM;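 active means inhibition above the screen-wide mean plus 3 SD, computed separately per campaign, cut at about 16% in these data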;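 further: 0% = DMSO wells and 100% = 60 µM geldanamycin wells; inhibitors lower the luminescence because luciferase stays unfolded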
MPTP inh: mitochondrial permeability transition pore inhibitors, primary screen, biochemical, isolated mouse mitochondria, absorbance; AID 602449, 2012; inhibition, % at 10 µM; actives 1.4% (n = 360,000); Ca2+ swelling absorbance, 30 min;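 active means inhibition of 50% or more, scaled per plate between neutral and stimulator controls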;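 further: 0% = DMSO wells given calcium and 100% = 1 mM EGTA wells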
Numbers without * were called inactive.

Screening O=C(Cn1c2ccc(F)cc2c2nc3n(c(=O)c21)CCS3)Nc1ccc(Cl)cc1F returned dFosB act 21*, Platelet DG rel -11, HSF-1 act 2, HSF1 inh 5, HSP90 refold inh 2 and MPTP inh -2.
For CC(NC(=O)COc1ccc(Br)cc1)C1CCCO1 (stereo not given) the results were dFosB act -5, Platelet DG rel -3, HSF-1 act 5, HSF1 inh 3, HSP90 refold inh 2 and MPTP inh -1.
Screening COC(=O)CNc1c(-c2ccccc2)nc2ccc(Br)cn12 returned dFosB act 0, Platelet DG rel 0, HSF-1 act 51*, HSF1 inh 17, HSP90 refold inh 3 and MPTP inh 3.
For Cc1ccc(S(=O)(=O)N2CCN(C(=O)CC(C)n3cncn3)CC2)cc1C (stereo not given) the results were dFosB act -8, Platelet DG rel -2, HSF-1 act -5, HSF1 inh -4, HSP90 refold inh 3 and MPTP inh -1.
Screening COc1ccc(CCN2C(=O)N[C@@H](C(C)C)C2=O)cc1 returned dFosB act 3, Platelet DG rel -3, HSF-1 act -4, HSF1 inh -6, HSP90 refold inh 0 and MPTP inh 1.
For CC(=O)c1ccc(NC(=O)CSc2n[nH]c(-c3cccnc3)n2)cc1 the results were dFosB act -9, Platelet DG rel 4, HSF-1 act -11, HSF1 inh 4, HSP90 refold inh 3 and MPTP inh -1.
Screening COc1ccc(Nc2nc(NCCCN3CCOCC3)nc(N)c2[N+](=O)[O-])cc1 returned dFosB act 9, Platelet DG rel -14, HSF-1 act -3, HSF1 inh 0, HSP90 refold inh 5 and MPTP inh 1.
Screening C[C@H]1CN([C@@H](C)CO)C(=O)CCCn2cc(nn2)CO[C@@H]1CN(C)S(C)(=O)=O returned MPTP inh 0.
`COc1cccc(C(=O)N[C@@H](C)C(=O)N2CCC3(CC2)NCCc2[nH]cnc23)c1` gave dFosB act 5, Platelet DG rel 0, HSF-1 act 6, HSF1 inh -3, HSP90 refold inh 0 and MPTP inh -1.
CCOC(=O)C1CCN(C(=O)CCNS(=O)(=O)c2ccc3c(c2)CCN3C(=O)CC)CC1 was read as dFosB act -13, Platelet DG rel -30, HSF-1 act -1, HSF1 inh -7, HSP90 refold inh 3 and MPTP inh -1.
For Cc1ccc(/C=N/Nc2nncn2N)cc1 the results were dFosB act -10, Platelet DG rel 10, HSF-1 act 74*, HSF1 inh 37, HSP90 refold inh -5 and MPTP inh -1.
Screening COc1cccc(/C=C2/SC(=S)N(CC(=O)NNC(=O)c3ccccc3O)C2=O)c1 returned dFosB act 21*, Platelet DG rel -7, HSF-1 act 28, HSF1 inh -4, HSP90 refold inh 5 and MPTP inh 3.
CCC(=O)OCCNc1cc(Sc2nc3ccccc3s2)c2nonc2c1[N+](=O)[O-] was read as dFosB act 1, Platelet DG rel -2, HSF-1 act 85*, HSF1 inh 31, HSP90 refold inh 4 and MPTP inh 5.
CC(C)c1ccc(OCc2ccc(C(=O)N(C)C)o2)cc1 was read as dFosB act -5, Platelet DG rel 0, HSF-1 act 40, HSF1 inh 24, HSP90 refold inh 12 and MPTP inh -1.
For COC(=O)N1c2ccccc2C=Cc2ccccc21 the results were dFosB act -4, Platelet DG rel 0, HSF-1 act 1, HSF1 inh 0, HSP90 refold inh -2 and MPTP inh -1.
Screening Cc1nc(-c2ccc(NC(=O)Cc3ccccc3)cc2)cs1 returned dFosB act -4, Platelet DG rel -4, HSF-1 act 57*, HSF1 inh 29, HSP90 refold inh -2 and MPTP inh 0.
Screening O=[N+]([O-])c1ccc(F)cc1OCc1nc(-c2cccs2)no1 returned dFosB act -4, Platelet DG rel -1, HSF-1 act 66*, HSF1 inh 28, HSP90 refold inh -2 and MPTP inh 0.
For COc1ccc(-c2cc(C(=O)Nc3cc(C)ccc3O)no2)cc1 the results were dFosB act 8, Platelet DG rel 9, HSF-1 act 68*, HSF1 inh 23, HSP90 refold inh -6 and MPTP inh 0.
For COC(=O)C1=C(C(=O)OC)[C@@H]2N(C)c3ccc(OC)cc3[C@@]23C[C@@H](C(=O)OC)N(S(=O)(=O)c2ccc(OC)cc2)C3=N1 the results were dFosB act -2, Platelet DG rel 5, HSF-1 act -1, HSF1 inh -2 and MPTP inh 1.
COc1ccc(CCNCc2cc(C)n(-c3ccc(OC)cc3)c2C)cc1 was read as dFosB act -2, Platelet DG rel -6, HSF-1 act 67*, HSF1 inh 18, HSP90 refold inh 5 and MPTP inh 2.
For N#CC(=C(O)COC(=O)c1ccc2c(c1)OCCO2)c1nc2ccccc2[nH]1 the results were dFosB act 7 and MPTP inh 0.
Screening COc1ccc(Cc2nc3ccc(C(=O)N(C)C(C)c4ccon4)cc3o2)cc1 (stereo not given) returned dFosB act -9, Platelet DG rel 4, HSF-1 act -13, HSF1 inh 10, HSP90 refold inh 2 and MPTP inh 1.
Screening Cc1cccc(NC(=S)N=Nc2c(O)[nH]c3ccccc23)c1 returned dFosB act -12, Platelet DG rel -2, HSF-1 act 90*, HSF1 inh 55, HSP90 refold inh 0 and MPTP inh 7.
For COCCN(C(=O)COC(=O)C1CC1C)c1c(N)n(Cc2ccccc2)c(=O)[nH]c1=O (stereo not given) the results were dFosB act 3, Platelet DG rel 1, HSF-1 act 6, HSF1 inh -4 and MPTP inh -3.
For CNC(=O)c1nnsc1S(=O)(=O)c1ccc(Cl)cc1 the results were dFosB act -1, Platelet DG rel -2, HSF-1 act 158*, HSF1 inh 102, HSP90 refold inh 2 and MPTP inh -1.
For O=C(CCl)N(c1ccc(Cl)cc1)c1c[nH]c2ccccc12 the results were dFosB act -7, Platelet DG rel -3, HSF-1 act -93, HSF1 inh -93*, HSP90 refold inh 8 and MPTP inh 14.
`CCCn1c(SCC(=O)c2c(C)[nH]c(C)c2C(=O)OCC)nc2ccccc21` gave dFosB act 3, Platelet DG rel 25, HSF-1 act -70, HSF1 inh -61*, HSP90 refold inh -1 and MPTP inh 2.

High-throughput results: PubChem, several laboratories
